Measurements published in PubChem BioAssay AID1159580 (chemical genetic matrix, 2015).
Hit rate of the full screen: of about 5,500 compounds, about 2,000 (36%) were called active. Not shown: some 18% with an inconclusive outcome. The list shows a part of the results. Unmarked numbers belong to inactive results. Rule as the data show it: active = normalized growth mostly below about 0.91 (no sharp cut-off); inconclusive = no clear call, values can overlap the other calls; inactive = mostly above about 0.92.

Assay: chemical genetic growth profiling, strain panel (AID 1159580);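 also: tested at 20 µM; growth read once vehicle control cultures reached saturation at 30 °C; 1 = growth at the plate median or of vehicle wells; lower values mean less growth of the strain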
Details: S. cerevisiae deletion strains, growth OD
[1] = locus YHR030C, strain SLT2, hits give low values
[2] = locus YHR079C, strain IRE1, hits give low values
[3] = locus YJL095W, strain BCK1, hits give low values
[4] = locus YJR066W, strain TOR1, hits give low values
[5] = locus YLR113W, strain HOG1, hits give low values
[6] = locus YNL183C, strain NPR1, hits give low values
[7] = locus YOR231W, strain MKK1, hits give low values
[8] = locus YPL256C, strain CLN2, hits give low values
[9] = locus YAL040C, strain CLN3, hits give low values
[10] = locus YCL061C, strain MRC1 (second series), hits give low values
[11] = locus YDR363W, strain ESC2, hits give low values
[12] = locus YER002W, strain NOP16, hits give low values
[13] = locus YGR078C, strain PAC10, hits give low values
[14] = locus YGR229C, strain SMI1, hits give low values
[15] = locus YMR263W, strain SAP30, hits give low values
[16] = locus YNL153C, strain GIM3, hits give low values
[17] = locus YNL175C, strain NOP13, hits give low values
[18] = locus YNL197C, strain WHI3, hits give low values
[19] = locus YNL224C, strain SQS1, hits give low values
[20] = locus YNL322C, strain KRE1, hits give low values
[21] = locus YOR083W, strain WHI5 (second series), hits give low values
[22] = locus YPL241C, strain CIN2, hits give low values
[23] = locus YDR150W, strain NUM1, hits give low values
[24] = locus YJR075W, strain HOC1, hits give low values
[25] = locus YNL128W, strain TEP1, hits give low values
[26] = locus YPL055C, strain LGE1, hits give low values
[27] = locus YMR307W, strain GAS1, hits give low values

COC(=O)C(OC(C)=O)[C@H]1C(C)(C)C(OC(C)=O)[C@@H]2CC3=C4CC(=O)O[C@@H](c5ccoc5)[C@]4(C)CCC3[C@@]1(C)C2=O (stereo not given in full)
normalized growth [1]: 0.961 | normalized growth [2]: 0.967 | normalized growth [3]: 0.979 | normalized growth [4]: 0.917 | normalized growth [5]: 0.99 | normalized growth [6]: 0.932 | normalized growth [7]: 0.989 | normalized growth [8]: 0.951

CCC(NC(C)C)C(O)c1ccc(O)c(O)c1 (stereo not given)
normalized growth [9]: 1 | normalized growth [10]: 0.992 | normalized growth [11]: 1.02 | normalized growth [12]: 1.01 | normalized growth [13]: 1.02 | normalized growth [14]: 0.976 | normalized growth [1]: 1.01 | normalized growth [2]: 0.97 | normalized growth [3]: 0.982 | normalized growth [4]: 0.954 | normalized growth [5]: 0.99 | normalized growth [15]: 1.02 | normalized growth [16]: 1 | normalized growth [17]: 1.02 | normalized growth [6]: 0.923 | normalized growth [18]: 1.02 | normalized growth [19]: 1.01 | normalized growth [20]: 0.992 | normalized growth [21]: 1.03 | normalized growth [7]: 0.982 | normalized growth [22]: 0.991 | normalized growth [8]: 0.96

CN(N=O)c1cc(O)ccc1O
normalized growth [9]: 0.98 | normalized growth [10]: 0.99 | normalized growth [23]: 1 | normalized growth [11]: 0.975 | normalized growth [12]: 1 | normalized growth [13]: 0.988 | normalized growth [24]: 0.989 | normalized growth [25]: 0.993 | normalized growth [16]: 1.02 | normalized growth [17]: 0.983 | normalized growth [18]: 1.01 | normalized growth [19]: 0.991 | normalized growth [21]: 0.991 | normalized growth [26]: 0.972 | normalized growth [22]: 0.987

CN(N=O)c1ccc(O)c(O)c1
normalized growth (locus YAL013W, strain DEP1, hits give low values): 0.957 | normalized growth [9]: 0.997 | normalized growth [10]: 0.946 | normalized growth [23]: 0.934 (active) | normalized growth [11]: 0.928 | normalized growth [12]: 0.974 | normalized growth [13]: 0.972 | normalized growth [24]: 0.93 | normalized growth [15]: 0.998 | normalized growth [17]: 0.976 | normalized growth [18]: 0.964 | normalized growth [19]: 0.994 | normalized growth [21]: 0.98 | normalized growth [26]: 0.993

CC(C)C[C@H](NC(=O)[C@H](O)[C@H](N)Cc1ccccc1)C(=O)O
normalized growth [9]: 0.978 | normalized growth [10]: 1 | normalized growth [11]: 1.03 | normalized growth [12]: 1.03 | normalized growth [14]: 1 | normalized growth [15]: 0.994 | normalized growth [27]: 0.986 | normalized growth [25]: 0.981 | normalized growth [16]: 0.986 | normalized growth [17]: 0.999 | normalized growth [18]: 1 | normalized growth [19]: 0.99 | normalized growth [21]: 1.03

CC(C)CC(NC(=O)C(Cc1ccccc1)NC(=O)CNC(=O)CNC(=O)C(N)Cc1ccc(O)cc1)C(=O)O (stereo not given)
normalized growth (locus YBR021W, strain FUR4, hits give low values): 0.858 | normalized growth (locus YBR229C, strain ROT2, hits give low values): 0.95 | normalized growth (locus YCL029C, strain bik1, hits give low values): 0.979 | normalized growth (locus YDL035C, strain GPR1, hits give low values): 0.956 | normalized growth (locus YDL074C, strain BRE1, hits give low values): 1.01 | normalized growth (locus YDL101C, strain DUN1, hits give low values): 1.02 | normalized growth (locus YDL185W, strain tfp1, hits give low values): 0.973 | normalized growth (locus YDL192W, strain arf1, hits give low values): 0.995 | normalized growth (locus YDR101C, strain arx1, hits give low values): 0.976 | normalized growth [23]: 0.989 | normalized growth (locus YDR162C, strain NBP2, hits give low values): 0.951 | normalized growth (locus YDR318W, strain mcm21, hits give low values): 0.991 | normalized growth (locus YDR388W, hits give low values): 0.978 | normalized growth (locus YDR502C, strain sam2, hits give low values): 1.01 | normalized growth (locus YEL061C, strain CIN8, hits give low values): 0.987 | normalized growth (locus YER110C, hits give low values): 0.988 | normalized growth (locus YER155C, strain BEM2, hits give low values): 1.01 | normalized growth (locus YER167W, strain BCK2, hits give low values): 0.989 | normalized growth (locus YGL078C, strain dbp3, hits give low values): 0.999 | normalized growth (locus YGL086W, strain mad1, hits give low values): 1 | normalized growth (locus YGL248W, strain PDE1, hits give low values): 1 | normalized growth (locus YGR135W, strain pre9, hits give low values): 0.96 | normalized growth [14]: 0.963 | normalized growth (locus YGR252W, strain gcn5, hits give low values): 1.07 | normalized growth [1]: 0.984 | normalized growth (locus YHR079C, strain IRE1 (second series), hits give low values): 0.996 | normalized growth (locus YHR094C, strain hxt1, hits give low values): 0.982 | normalized growth (locus YHR129C, strain ARP1, hits give low values): 0.998 | normalized growth (locus YHR200W, strain rpn10, hits give low values): 0.994 | normalized growth (locus YIL066C, strain RNR3, hits give low values): 0.948 | normalized growth (locus YIL073C, strain SPO22, hits give low values): 1.28 | normalized growth (locus YIL125W, strain kgd1, hits give low values): 0.993 | normalized growth (locus YIR030C, strain dcg1, hits give low values): 1 | normalized growth [3]: 1.06 | normalized growth (locus YJL134W, strain LCB3, hits give low values): 0.987 | normalized growth (locus YJL168C, strain set2, hits give low values): 1.01 | normalized growth (locus YJL187C, strain SWE1 (second series), hits give low values): 1.03 | normalized growth (locus YJR043C, strain POL32, hits give low values): 0.976 | normalized growth (locus YKL009W, strain mrt4, hits give low values): 1.01 | normalized growth (locus YKL068W, hits give low values): 0.989 | normalized growth (locus YKL085W, strain MDH1 (second series), hits give low values): 0.99 | normalized growth (locus YKL085W, strain MDH1, hits give low values): 0.99 | normalized growth (locus YKL190W, strain CNB1, hits give low values): 1 | normalized growth (locus YKR001C, strain vps1, hits give low values): 1.01 | normalized growth (locus YLR039C, strain RIC1, hits give low values): 1.38 [resistant] (active) | normalized growth (locus YLR058C, strain SHM2, hits give low values): 0.981 | normalized growth (locus YLR102C, strain apc9, hits give low values): 0.994 | normalized growth (locus YLR262C, strain YPT6, hits give low values): 1.46 [resistant] (active) | normalized growth (locus YLR268W, strain sec22, hits give low values): 1.01 | normalized growth (locus YLR330W, strain CHS5, hits give low values): 0.986 | normalized growth (locus YLR342W, strain FKS1 (second series), hits give low values): 0.889 | normalized growth (locus YLR371W, strain rom2, hits give low values): 0.988 | normalized growth (locus YLR418C, strain cdc73, hits give low values): 1 | normalized growth (locus YML016C, strain PPZ1, hits give low values): 0.975 | normalized growth (locus YML032C, strain rad52, hits give low values): 0.97 | normalized growth (locus YML124C, strain tub3, hits give low values): 0.998 | normalized growth (locus YMR078C, strain ctf18, hits give low values): 0.986 | normalized growth (locus YMR223W, strain ubp8, hits give low values): 0.988 | normalized growth [27]: 1.01 | normalized growth (locus YNL067W, strain RPL9B, hits give low values): 1.05 | normalized growth [25]: 0.969 | normalized growth (locus YNL233W, strain BNI4, hits give low values): 1.04 | normalized growth (locus YNL250W, strain rad50, hits give low values): 0.981 | normalized growth (locus YNL271C, strain bni1, hits give low values): 0.988 | normalized growth (locus YNL298W, strain CLA4, hits give low values): 0.979 | normalized growth (locus YNL307C, strain MCK1, hits give low values): 0.987 | normalized growth [20]: 0.997 | normalized growth (locus YNR052C, strain pop2, hits give low values): 0.981 | normalized growth (locus YOL012C, strain htz1): 0.972 | normalized growth (locus YOL147C, strain pex11, hits give low values): 0.993 | normalized growth (locus YOR061W, strain CKA2, hits give low values): 0.961 | normalized growth (locus YOR069W, strain VPS5, hits give low values): 0.99 | normalized growth (locus YOR136W, strain idh2, hits give low values): 1.02 | normalized growth (locus YOR144C, strain elg1, hits give low values): 0.995 | normalized growth (locus YOR184W, strain ser1, hits give low values): 0.996 | normalized growth (locus YOR316C, strain cot1, hits give low values): 0.989 | normalized growth [26]: 0.988 | normalized growth [22]: 0.985 | normalized growth (locus YPR119W, strain clb2, hits give low values): 0.992 | normalized growth (locus YPR141C, strain kar3, hits give low values): 0.991 | normalized growth (locus YPR163C, strain tif3, hits give low values): 0.979 | normalized growth (locus YPR167C, strain met16, hits give low values): 0.997 | normalized growth (strain wtn01, hits give low values): 0.987
